Compound activity: PubChem BioAssay, National Center for Advancing Translational Sciences (NCATS)
DRD3 antagonist = qHTS of D3 Dopamine Receptor Antagonist: qHTS | AID 652054, 2013 | max response, negative = inhibition, % | actives 2.5% (n = 360,000) | D3R cells, DiscoveRx beta-arrestin luminescence, antagonist mode; active compounds read low; in the data active means max response below about -50%; inconclusive means no clear call, values can overlap the other calls; further: on the % scale 0 is the no-effect control and ±100 the full control effect
Target sequence (P35462 whole entry, looked up): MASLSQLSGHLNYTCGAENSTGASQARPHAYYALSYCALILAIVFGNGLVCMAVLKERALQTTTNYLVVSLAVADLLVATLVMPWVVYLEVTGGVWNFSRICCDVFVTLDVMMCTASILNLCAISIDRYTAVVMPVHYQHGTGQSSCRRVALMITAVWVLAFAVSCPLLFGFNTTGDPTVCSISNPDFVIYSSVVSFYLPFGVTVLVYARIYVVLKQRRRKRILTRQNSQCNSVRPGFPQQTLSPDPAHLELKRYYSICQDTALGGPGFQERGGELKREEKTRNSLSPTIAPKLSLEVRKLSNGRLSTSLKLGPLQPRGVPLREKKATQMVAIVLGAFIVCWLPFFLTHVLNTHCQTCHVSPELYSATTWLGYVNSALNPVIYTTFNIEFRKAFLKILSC
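Cells expressing the human receptor were seeded at 1500 cells/well, incubated overnight at 37 degrees C in 5% CO2, then exposed to library compounds with dopamine controls for 90 minutes at 37 degrees C before luminescent detection.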
Nrf2 activator = qHTS of Nrf2 Activators; AREc32 ARE-luciferase reporter (MCF7-derived line), luminescence, 24 h; Potency, µM (doses to about 46.1 µM), without a hit: top-dose activation, actives largely listed as activators; actives 0.31% (n = 410,000); AID 624171, 2012; further: potency means the concentration at half of the fitted maximal effect; % of control where 0% means no effect; nearly all actives have a fitted effect of over 65% in size
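ARE-driven firefly luciferase activity in AREc32 cells measured after a 24 hr compound exposure at 37 deg C, using Steady-Glo reagent and a 30 min room-temperature hold.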
DRD3 agonist = qHTS of D3 Dopamine Receptor Agonist: qHTS | D(3) dopamine receptor (Homo sapiens), P35462 | D3R DiscoveRx beta-arrestin cells, luminescence, 90 min | max activation, % | AID 652048, 2013 | actives 0.58% (n = 410,000); in the data active means max activation above about 30%; further: 0% is about no effect
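Agonist-mode cell screen: cells plated at 1500/well and incubated overnight at 37 °C, then exposed to library compounds for 90 min at 37 °C. Detection reagent was added for 30–60 min at room temperature, and luminescence was read.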
GRP78 ERSR act = qHTS for Inducers of the Endoplasmic Reticulum Stress Response (ERSR) in Human Glioma: qHTS; Potency, µM, inactives show top-dose activation, hits mostly activators; actives 0.02% (n = 420,000); AID 602332, 2012; U87-MG GRP78 promoter luciferase reporter, 16 h; further: potency means the concentration at half of the fitted maximal effect; series mostly up to about 76 µM; % of control where 0% means no effect; nearly all actives have a fitted effect of over 35% in size
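Stably transfected U87-MG glioma cells carrying a GRP78-based luciferase sensor; 16 h compound incubation. Luminescence end-point read 10 min after Bright-Glo addition at room temperature.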
The depositor's hits bear a star; u = inconclusive; x = no result shown; [ ] = remark or other dose. An excerpt weighted towards active compounds, which were near 3% of everything screened. Unless noted, the call rests on the fitted dose curve; in most records, active means well fitted curve in the direction sought with a large enough effect; inconclusive means small, poorly fitted or top-dose-only effect, or another doubt; inactive means no such curve, though single readings can be large; an effect the other way counts as inactive or inconclusive.

SMILES	DRD3 antagonist	Nrf2 activator	DRD3 agonist	GRP78 ERSR act
COc1ccc(OC)c(CNC(=O)CCCn2nc(C)c3c(C)n(-c4ccc(C)cc4)nc3c2=O)c1	x	3%	-6	1%
CCc1ccc(OCC(=O)N(C)C2CCS(=O)(=O)C2)cc1 (configuration not stated)	-21	-1%	-3	-2%
O=C(O)[C@H](O)[C@@H](O)[C@H](O[C@@H]1O[C@H](CO)[C@H](O)[C@H](O)[C@H]1O)[C@H](O)CO	x	x	-5	x
CCN1C(=O)/C(=C\C=C\c2ccccc2[N+](=O)[O-])SC1=S	-12	5µM*	0	3%
COc1ccccc1CCC(=O)N1CCOc2c(cc(-c3cnc4ccccc4c3)cc2OC)C1	x	x	x	-4%
O=C(c1ccco1)N1CCN(CCCCN2C(=O)c3ccccc3C2=O)CC1	-10	2%	57*	-2%
O=C(CCS(=O)(=O)Cc1ccccc1)Nc1ncc([N+](=O)[O-])s1	-14	13µM*	-3	-4%
CC(C)c1cc(C(N)=O)c(NC(=O)C2CCC2)s1	-9	14%	37*	-1%
Cc1ncc2c(c1CNC(=O)c1ccccc1F)CCN(C(=O)c1ccc3c(c1)OCCO3)C2	x	x	x	-3%
CO[C@@H]1[C@@H]([C@H](C)[C@@H]2O[C@@]3(CC[C@@](C)([C@H]4CC[C@@](C)([C@H]5O[C@H]([C@H]6O[C@](C)(O)[C@H](C)C[C@@H]6C)C[C@H]5O[C@H]5C[C@@H](OC)[C@H](OC)[C@@H](C)O5)O4)O3)C[C@@H](O)[C@@H]2C)O[C@@](O)(CC(=O)O)[C@H](C)[C@H]1OC	x	x	x	-6%
CCCCNc1c(-c2ccc(OC)c(Sc3ccc(OC)cc3)c2)nc2ccccn12	-16	-2%	-2	-10%
CCOC(=O)Cn1c(=O)oc2cc(S(=O)(=O)Nc3cc(OC)cc(OC)c3)ccc21	x	0%	-4	u
Cc1ccc(N(CC(=O)NC(C)(C)C)C(=O)CS(=O)CC(=O)Nc2ccc(F)cc2)cc1 (configuration not stated)	-10	-1%	-11	-3%
COc1ccc(C(C[N+](=O)[O-])c2c(-c3ccccc3)cc3ccccn23)cc1 (configuration not stated)	-50*	3%	-3	u
O=C(/C=C/c1ccc(Cl)cc1Cl)c1ccc[nH]1	-17	u	-1	5%
O=[N+]([O-])c1ccccc1NC1CCN(Cc2ccccc2)CC1	u	0%	-10	-5%
C=CCn1c(=O)/c(=C/c2cc(OC)c(OC)c(OC)c2)s/c1=C(/C#N)c1nc2ccccc2n1C	-51*	0%	7	-5%
C#C[C@]1(O)CC[C@H]2[C@@H]3CCc4cc(OC5CCCC5)ccc4[C@H]3CC[C@@]21C	84	0%	10	-1%
C/C(=N\NS(=O)(=O)c1ccc(Cl)c([N+](=O)[O-])c1)c1cc2ccccc2o1	-98*	0%	3	0%
O=C(CCC1N=C2c3ccccc3N=C(SCC(=O)Nc3ccccc3F)N2C1=O)NCc1ccccc1 (configuration not stated)	x	7%	9	-2%
Clc1ccc(OCCCNCc2ccccc2)c(Br)c1	-79*	4%	-21	2%
CCOc1ccc(CNc2ccc(N3CCN(Cc4ccccc4)CC3)cc2)cc1	-62*	-1%	-21	-1%
O=C(C[n+]1cccc2cccc(O)c21)c1ccccc1	x	x	x	-3%
CCOC(=O)c1cnc2ccc(OCC)cc2c1N1CCN(c2ccccc2)CC1	-65*	3%	-1	-4%
CC(C)=CC1C=C(C)C(C)C2C(=O)NNC(=O)C12 (configuration not stated)	-97*	0%	2	-5%
SMILES	DRD3 antagonist	Nrf2 activator	DRD3 agonist	GRP78 ERSR act
CCN(CC)C(=O)[C@H]1CC(CC(=O)NCCCn2ccnc2)C(=O)N2CCc3c([nH]c4ccc(OC)cc34)[C@]12C (some centres not stated)	2	0%	28	-4%
COc1cccc(NC(=O)COC(=O)c2c3c(nc4ccccc24)CCC(C)C3)c1 (configuration not stated)	33	-3%	53*	-5%
CCN1/C(=C(\O)c2ccccc2)C(=O)c2ccccc2S1(=O)=O	-56*	0%	-5	-8%
O=C1/C(=C\c2ccc(Cl)c(Cl)c2)CN(C(=O)CCN2CCOCC2)C/C1=C/c1ccc(Cl)c(Cl)c1	-79*	u	-21	-14%
Cc1ccc(SC(=O)c2c(C)noc2-c2cc(C)on2)cc1	-92*	u	-8	-12%
COc1cc(OC)cc(-c2c(Sc3ccccc3)c3cc(-c4cnc(OC)nc4)ccc3n2C)c1	u	-1%	40*	x
CCCCNC(=O)Cn1c(=O)cc(C)c2c(C)nn(-c3ccc(CC)cc3)c21	x	-1%	-9	-1%
CCOC(=O)[C@@H]1[C@H]2COc3cc(OC)ccc3[C@@H]2N2C(=O)N(c3ccc(Cl)cc3)C(=O)[C@]12C	-25	4%	34*	-2%
O=C(Nc1cccc(N2CCC(NCc3cnn(-c4ccccc4)n3)CC2)c1)c1cccnc1	x	x	x	-5%
CC1(C)N=C(c2ccccc2)C(=O)N1	14	0%	10	-5%
